The record followed here is PubChem BioAssay.

This assay is described as follows: basal MM1S mitochondrial membrane potential changes, profiling panel, cell-based, JC-1 fluorescence, 24 h, 100 nL compound (AID 1170). Further: test concentration not given here. As to conditions: higher = more signal.
For `Cc1ccc(S(=O)(=O)N2[C@@H](c3ccccc3)C(C(=O)O)=C[C@H]2C(C)(C)C)cc1`, the z-score is -0.953.

Compound `C=C1C(=O)C=C2CN(C(=O)c3ccccc3)[C@@](Cc3ccc(F)cc3)(C(=O)OC)[C@@H]12` yielded a z-score of -2.82.

`COC(=O)[C@@]1(Cc2ccc(F)cc2)[C@H]2c3cc(C(=O)N4CCCC4)n(CCc4c[nH]c5cc(F)ccc45)c3C[C@H]2CN1C(=O)c1ccccc1` registered a z-score of -1.21.

In turn, `CCCCN1CC=CC23O[C@@H]4C=CCCOC(=O)C4[C@H]2C(=O)N(CCO)[C@@H]3C1=O` (some centres not stated) yielded a z-score of 0.37.

`Cc1ccc(S[C@]2(C(=O)NC3CC3)CC(=O)N(C3Cc4ccccc4C3)[C@@H]2c2ccc(CO)cc2I)cc1` displayed a z-score of -0.499.

Take `C=CCOC(=O)[C@H]1[C@@H]2C(=O)O[C@@H](c3ccccc3)[C@@H](c3ccccc3)N2[C@@H](c2ccc(OCCOC(=O)[C@H]3C[C@H]4C(=O)NCC(=O)N4[C@H]3c3cccc(OCCO)c3)cc2)[C@]12C(=O)Nc1ccc(I)cc12`: the z-score was -1.28.

`CC1(C)OB(/C=C\CC(OC(=O)c2ccncc2)c2ccccc2)OC1(C)C` (configuration not stated) gave a z-score of 0.343.

`CC[C@@H](O[Si](C#C[Si](C(C)C)(C(C)C)C(C)C)(C(C)C)C(C)C)c1cn([C@H](CO)Cc2ccccc2)nn1`: the z-score was -0.757.

In the case of `C=C[C@H](OC)[C@@H](O)c1ccc(OC)c(O)c1`, the z-score was found to be 0.443.

For the compound `CC(C)(C)OC(=O)CC[C@@]1(C(N)=O)N=C(c2ccc(OCCCO)cc2)O[C@@H]1c1ccccc1CN=[N+]=[N-]`, the z-score is -0.829.

`COCCOC(=O)N1C(=O)[C@@]2(c3cc(C#CCNC(N)=O)ccc31)[C@H](c1ccc(O)cc1)N1[C@H](c3ccccc3)[C@H](c3ccccc3)OC(=O)[C@H]1[C@@H]2C(=O)N1CCc2cc(OC)c(OC)cc2C1` yielded a z-score of 0.583.

Turning to `COc1cc2c(cc1O)C(C)N(Cc1sc3ccccc3c1Cl)CC2` (configuration not stated), the z-score was -0.995.

`COCCOC(=O)N1C(=O)[C@@]2(c3cc(C#CCC(C(=O)OC)C(=O)OC)ccc31)[C@H](C(N)=O)[C@H]1C(=O)O[C@H](c3ccccc3)[C@H](c3ccccc3)N1[C@@H]2c1ccccc1OCCO` came in with a z-score of -1.62.

Compound `C[C@H]1C2[C@H](Cc3ccccc3)NC(=O)[C@]23C(=O)N[C@@H](Cc2ccccc2)C(=O)N2CCC[C@H]2C(=O)NC/C=C/CC/C=C/C3[C@@H]2O[C@]12C` (some centres not stated) gave a z-score of 0.793.

For the compound `C[C@@]1([C@@H](NS(=O)(=O)c2cccc3cccnc23)c2ccc(-c3ccccc3)cc2)C[C@H]1C1CCCCC1`, the z-score was -1.72.

In the case of `COc1ccc(CCNC(=O)[C@@H]2c3ccccc3C(=O)N(Cc3cc(F)cc(C(F)(F)F)c3)[C@H]2c2ccc(CO)cc2)cc1`, the z-score was 0.558.

Turning to `C=CC[C@H](O)c1ccc(O)c(F)c1`, the z-score stood at 0.384.

For `CC(C)N1CC=CC23O[C@@H]4/C=C\CCCOC(=O)C4[C@H]2C(=O)N(C(C)CO)[C@@H]3C1=O` (some centres not stated), the z-score is -1.08.

For `C=CCOC(=O)[C@@H]1[C@H]2C(=O)O[C@H](c3ccccc3)[C@H](c3ccccc3)N2[C@H](c2ccc(OCCOC(=O)[C@H]3C[C@H]4C(=O)N[C@@H](CCCCN(C)C)C(=O)N4[C@H]3c3cccc(OCCO)c3)cc2)[C@@]12C(=O)Nc1ccccc12`, the z-score was -0.689.

The compound `COCCOC(=O)N1C(=O)[C@@]2(c3cc(C#CC4=CCCCC4)ccc31)[C@H](C(=O)N1CCCCCCC1)[C@H]1C(=O)O[C@H](c3ccccc3)[C@H](c3ccccc3)N1[C@@H]2c1ccccc1OCCO` had a z-score of -0.982.

Turning to `CCCCCN1CC=CC23O[C@@H]4/C=C\CCCOC(=O)C4[C@H]2C(=O)N(CCO)[C@@H]3C1=O` (some centres not stated), the z-score was -0.307.

In the case of `CC(C)N1C(=O)[C@@]2(Cc3ccccc31)c1ccccc1C(=O)N(Cc1ccccc1)[C@H]2c1ccc(CO)cc1`, the z-score was determined as 0.687.

Compound `C=C(CC1([C@@H](NP(=O)(c2ccccc2)c2ccccc2)[C@H]2C[C@@H]2CCCC)CC1)c1cccc(OC)c1` registered a z-score of -0.366.

In turn, `CC[C@@H](O[Si](C#C[Si](C(C)C)(C(C)C)C(C)C)(C(C)C)C(C)C)c1cn(Cc2cccc(Cl)c2)nn1` came in with a z-score of -1.25.

In the case of `COCCCNC(=O)[C@]1(Cc2ccccc2CN=[N+]=[N-])N=C(c2ccc(OCCCO)cc2)O[C@@H]1c1ccccc1N=[N+]=[N-]`, the z-score was -2.77.

The compound `COc1ccc([Si](C)(C)[C@H]2[C@H](CC(=O)N(CCO)Cc3ccccc3)O[C@@]3(C(=O)N(Cc4cccc(N5CCCCC5=O)c4)c4ccccc43)[C@@H]2C)cc1` returned a z-score of -1.61.

Turning to `C=C(/C=C\CNS(=O)(=O)c1ccc(C)cc1)[C@H](O)[C@H]1CCCN1S(=O)(=O)c1ccccc1[N+](=O)[O-]`, the z-score is -0.671.
